High-throughput results as filed in PubChem BioAssay.
A selection: hits, their analogues and other compounds. The true share with any hit is near 8.8%.
HTT cytoprotect = qHTS Multiplex Assay to Identify Dual Action Probes in a Cell Model of Huntington: Cytoprotection (ATP); PC12 HTT-Q103 induced, cytoprotection, ATP luminescence, 40 h; Potency, µM (series often up to 56.4 µM), for the others: cytoprotection (ATP increase), hits mostly activators; 230,000 tested, 0.14% active; note: % of control where 0% means no effect; nearly all actives have a fitted effect of over 45% in size
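Compounds were screened for protection of PC12 cells against cell death after tebufenozide induction (100 nM final) of mutant Huntingtin exon 1 (Q103) fused to GFP.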
LMNA splice mod = qHTS Assay for Modulators of Lamin A Splicing | HeLa LMNA splicing GFP/RFP minigene ratio, 48 h | 200,000 tested, 0.01% active | Potency, µM (highest dose often 46.1 µM), for the others: at the top dose ratio change, negative = inhibition, most hits filed as inhibitors; active = well fitted inhibition curve with a large enough effect in the signal ratio, with a control signal flat, not every such curve was filed as active; inconclusive = small, poorly fitted or top-dose-only effect, or effect the other way, or a change in a side signal; the % refers to the signal ratio; note: % is set by controls: 0 for no effect and ±100 for the full control effect
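S3 HeLa cells stably expressing lamin A-EGFP splicing minigene plus DsRed2, 600 cells/well, 48 h compound exposure at 37C. Laser-scanning cytometry; analysed as GFP (500-530 nm)/RFP (575-640 nm) total intensity ratio; 0.5% DMSO vehicle.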
HttQ103 aggreg = qHTS Multiplex Assay to Identify Dual Action Probes in a Cell Model of Huntington: Aggregate Formation (GFP); PC12 HttQ103-GFP aggregates, Acumen cytometry, 40 h; Potency, µM (highest dose often 46.1 µM), for inactives: top-dose activity change, negative = inhibition, hits mostly inhibitors; 220,000 tested, 1.1% active; AID 1688, 2009; note: % is set by controls: 0 for no effect and ±100 for the full control effect; nearly all actives have a fitted effect of over 60% in size
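PC12 cells with ecdysone-inducible HTT exon1 Q103-GFP, induced by 100 nM tebufenozide, given compounds in a concentration series. GFP aggregates (1–25 um, 6 SD above background) counted in lysates by laser-scanning cytometry, 488 nm excitation.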
HPGD inh = qHTS Assay for Inhibitors of HPGD (15-Hydroxyprostaglandin Dehydrogenase); purified HPGD, NADH fluorescence kinetic, PGE2 substrate; Potency, µM, without a hit: top-dose activity change, negative = inhibition, actives largely listed as inhibitors; 150,000 tested, 4.3% active; active = well fitted inhibition curve with a large enough effect, not every such curve was filed as active; inconclusive = small, poorly fitted or top-dose-only effect, or another doubt; inactive = no such curve, though single readings can be large or run the other way; note: % is set by controls: 0 for no effect and ±100 for the full control effect
Target sequence (P15428 whole entry, looked up): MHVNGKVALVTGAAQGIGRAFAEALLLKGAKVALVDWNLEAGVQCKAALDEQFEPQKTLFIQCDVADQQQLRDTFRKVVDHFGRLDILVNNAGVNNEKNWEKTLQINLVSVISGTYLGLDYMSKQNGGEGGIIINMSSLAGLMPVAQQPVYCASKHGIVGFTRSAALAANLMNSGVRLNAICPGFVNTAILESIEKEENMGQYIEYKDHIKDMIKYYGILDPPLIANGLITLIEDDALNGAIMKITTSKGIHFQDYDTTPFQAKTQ
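20 nM HPGD preincubated 15 min at room temperature with compound in 50 mM Tris-HCl pH 8, 0.01% Tween 20. Started with 1 mM NAD+ and 30 uM prostaglandin E2; NADH fluorescence (360/450 nm) read 5 times over 30-s intervals, last minus first.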
ALDH1A1 block = qHTS Assay for Inhibitors of Aldehyde Dehydrogenase 1 (ALDH1A1) | Aldehyde dehydrogenase 1A1 (Homo sapiens), P00352 | Purified ALDH1A1, NADH fluorescence, propionaldehyde substrate | Potency, µM (titrated, usually from 75.3 µM), without a hit: at the highest dose activity, negative = inhibition, most hits filed as inhibitors | 220,000 tested, 7.3% active | AID 1030, 2008; active = well fitted inhibition curve with a large enough effect, not every such curve was filed as active; inconclusive = small, poorly fitted or top-dose-only effect, or another doubt; inactive = no such curve, though single readings can be large or run the other way;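 note: plate controls were no enzyme wells and a reference inhibitor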
Target sequence (P00352 whole entry, looked up): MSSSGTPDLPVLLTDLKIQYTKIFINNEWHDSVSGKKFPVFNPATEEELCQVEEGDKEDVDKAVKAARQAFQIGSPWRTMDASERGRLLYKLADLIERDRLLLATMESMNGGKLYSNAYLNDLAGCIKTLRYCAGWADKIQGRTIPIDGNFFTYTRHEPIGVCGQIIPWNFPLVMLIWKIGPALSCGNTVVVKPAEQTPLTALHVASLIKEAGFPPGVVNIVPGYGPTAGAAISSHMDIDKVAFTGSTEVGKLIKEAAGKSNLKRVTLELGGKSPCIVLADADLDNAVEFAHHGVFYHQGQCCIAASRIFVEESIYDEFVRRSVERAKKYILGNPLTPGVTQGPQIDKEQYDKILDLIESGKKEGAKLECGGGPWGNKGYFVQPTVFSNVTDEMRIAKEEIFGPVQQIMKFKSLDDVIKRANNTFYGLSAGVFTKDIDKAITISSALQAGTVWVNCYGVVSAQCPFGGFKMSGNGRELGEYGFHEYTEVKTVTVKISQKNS
Starred values were filed as active, the others as inactive; [ ] = remark or other dose. Unless noted, calls come from the whole dose curve; as a rule, active = well fitted curve in the direction sought with a large enough effect; inconclusive = small, poorly fitted or top-dose-only effect, or another doubt; inactive = no such curve, though single readings can be large; an effect the other way counts as inactive or inconclusive. Potency is the fitted concentration of half-maximal effect.

Results for COc1ccc(-c2nc(NC(=O)CSc3nnc(C)s3)ns2)cc1 ?
HTT cytoprotect: 2%[1.9 µM]; LMNA splice mod: 18%; HttQ103 aggreg: 11µM*; HPGD inh: inconclusive; ALDH1A1 block: inconclusive

What do the screens show for `COc1ccc(CSC(=N)N)cc1[N+](=O)[O-]`?
HTT cytoprotect: 8%[10 µM]; LMNA splice mod: inconclusive; HttQ103 aggreg: inconclusive; HPGD inh: -1%; ALDH1A1 block: 28µM*

What do the screens show for `CN(C)S(=O)(=O)Nc1ccc2c(c1)Cc1ccccc1-2`?
HTT cytoprotect: 6%; LMNA splice mod: -11%; HttQ103 aggreg: -16%; HPGD inh: 14µM*; ALDH1A1 block: 8%

Results for CNC(=O)c1ccc(OC2CSC2)cc1 ?
HTT cytoprotect: 0%; LMNA splice mod: 6%; HttQ103 aggreg: 28%; HPGD inh: -5%; ALDH1A1 block: 0%

Results for CC1CCCCN1C(=O)Nc1cccc(Cl)c1 (configuration not stated) ?
HTT cytoprotect: -17%[10 µM]; LMNA splice mod: 1%; HttQ103 aggreg: 17%; HPGD inh: 22µM*; ALDH1A1 block: 22µM*

Results for c1ccc(-c2nnc3sc(-c4csc5c4CCCC5)nn23)cc1 ?
HTT cytoprotect: -18%[10 µM]; LMNA splice mod: 12%; HttQ103 aggreg: inconclusive; HPGD inh: 11µM*; ALDH1A1 block: 7.9µM*

Results for OC(CNc1ccccc1)COc1ccc(OCC(O)CNc2ccccc2)cc1 (configuration not stated) ?
HTT cytoprotect: -75%; LMNA splice mod: inconclusive; HttQ103 aggreg: 11µM*; HPGD inh: -16%; ALDH1A1 block: 4%

What do the screens show for `CCOc1ccc(S(=O)(=O)Nc2ccccc2C(=O)Nc2ccccc2N2CCOCC2)cc1`?
HTT cytoprotect: -9%[10 µM]; LMNA splice mod: 2%; HttQ103 aggreg: 12%; HPGD inh: -14%; ALDH1A1 block: 28µM*

What do the screens show for `COc1cccc(-n2ccnc2SCC(=O)Nc2nc3ccc(C)cc3s2)c1`?
LMNA splice mod: 15%[46 µM]

What do the screens show for `O=C1C2CCCCC2C(=O)N1Cc1ccccc1` (configuration not stated)?
LMNA splice mod: 18%[46 µM]; ALDH1A1 block: inconclusive

How did NC(=O)C1(N2CCCCC2)CCN(C(=O)CSc2nc3ccccc3s2)CC1 do in these assays?
HTT cytoprotect: 6%; LMNA splice mod: -3%; HttQ103 aggreg: 16%; HPGD inh: -24%; ALDH1A1 block: 25µM*

What do the screens show for `CCOC(=O)c1nnn(-c2nonc2N)c1CN(C)C1CCCCC1`?
HTT cytoprotect: 12%; LMNA splice mod: 1%; HttQ103 aggreg: -10%; HPGD inh: -7%; ALDH1A1 block: 2µM*

Results for CCOC(=O)C1CCN(C(c2cccnc2)c2c(NC(=O)c3ccco3)sc(C)c2C)CC1 (configuration not stated) ?
HTT cytoprotect: 28%; LMNA splice mod: inconclusive; HttQ103 aggreg: 7.9µM*; HPGD inh: -29%; ALDH1A1 block: inconclusive

What do the screens show for `CCOC(=O)c1c(N)sn(-c2ccccc2C)c1=S`?
HTT cytoprotect: -18%; LMNA splice mod: -2%; HttQ103 aggreg: -25%; HPGD inh: 11µM*; ALDH1A1 block: 3.5µM*

Results for CC1CCN(C(=O)COc2ccccc2F)CC1 ?
HTT cytoprotect: -33%; LMNA splice mod: 2%; HttQ103 aggreg: 1%; HPGD inh: 25µM*; ALDH1A1 block: -6%

How did Cc1ccc([N+](=O)[O-])cc1-c1[nH]c(-c2ccc(O)c(O)c2)nc1-c1ccccc1 do in these assays?
HTT cytoprotect: -19%; LMNA splice mod: inconclusive; HttQ103 aggreg: 16%; HPGD inh: 1%; ALDH1A1 block: 22µM*

Results for CN(C)C(=O)c1nc2ccccc2s1 ?
LMNA splice mod: -3%; HttQ103 aggreg: 8%; HPGD inh: -14%; ALDH1A1 block: -2%

What do the screens show for `CCN(CC)S(=O)(=O)c1ccc2c(c1)nc(CCC(=O)Nc1ccc3c(c1)OCO3)n2C`?
HTT cytoprotect: -19%[10 µM]; LMNA splice mod: -18%; HttQ103 aggreg: 8%; HPGD inh: -1%; ALDH1A1 block: 7.9µM*

How did CCOC(=O)N1CCc2c(sc3nc(SC(C)C)n(N)c(=O)c23)C1 do in these assays?
HTT cytoprotect: 37%[10 µM]; LMNA splice mod: inconclusive; HttQ103 aggreg: inconclusive; ALDH1A1 block: 4.5µM*

Results for COc1ccc(OC)c(-n2c(=S)[nH]c3cc(C(=O)NCCCN4CCCC4=O)ccc3c2=O)c1 ?
HTT cytoprotect: 6%; LMNA splice mod: 9%; HttQ103 aggreg: inconclusive; HPGD inh: -1%; ALDH1A1 block: -10%

What do the screens show for `O=C(NS(=O)(=O)c1ccc(F)cc1)O[C@@H]1C(=O)c2cc(Br)ccc2O[C@H]1c1ccc2c(c1)OCO2`?
HTT cytoprotect: inconclusive; HPGD inh: -9%; ALDH1A1 block: inconclusive

How did CCC(=O)n1nc(-c2ccco2)nc1SCc1ccccc1 do in these assays?
HTT cytoprotect: -53%; LMNA splice mod: 21%; HttQ103 aggreg: -11%; HPGD inh: 13µM*; ALDH1A1 block: inconclusive

What do the screens show for `FC(F)(F)c1cccc(NC(=S)Nc2ccc(Cl)c(Cl)c2)c1`?
HTT cytoprotect: -5%[10 µM]; HttQ103 aggreg: -8%[9.22 µM]; ALDH1A1 block: 13µM*

How did COC(=O)c1cc(OC)c(OC)cc1NC(=O)C1CCC(=O)N1S(=O)(=O)c1ccc(C)cc1 (configuration not stated) do in these assays?
HTT cytoprotect: -25%; LMNA splice mod: -4%; HttQ103 aggreg: 3.2µM*; HPGD inh: -16%; ALDH1A1 block: -4%

Results for O=C(c1ccc(-c2ccccc2)cc1)N1CCC(C(=O)N2CCCC2)CC1 ?
HTT cytoprotect: 16%[0.074 µM]; LMNA splice mod: -16%; HttQ103 aggreg: -13%; HPGD inh: 16µM*; ALDH1A1 block: -14%

How did Cc1nc2cncnc2n(C2CC2)c1=O do in these assays?
HTT cytoprotect: inconclusive; LMNA splice mod: -2%; ALDH1A1 block: inconclusive

How did CC(CSC(=O)c1ccccc1)C(=O)N1C[C@@H](Sc2ccccc2)C[C@H]1C(=O)O (some centres not stated) do in these assays?
HTT cytoprotect: 11%; HttQ103 aggreg: 4%

How did O=C(NCc1ccccc1Cl)C(=O)NCC(c1cccs1)S(=O)(=O)c1cccs1 (configuration not stated) do in these assays?
LMNA splice mod: 0%[46 µM]
